Pf apPOL inh: Pf-apPOL DNA polymerase inhibition; Recombinant Pf-apPOL, molecular beacon fluorescence, 1.5 h; inhibition, % at 10 µM; actives 0.25% (n = 210,000)
mHTT-CaM PPI inh: mHTT-calmodulin interaction abrogation | actives 3.6% (n = 190,000) | P42858 | AlphaScreen His-mHTT/GST-CaM binding, luminescence | inhibition, % at 15 µM
Of the large screens only hits and unclear results are named; the others gave an inactive call. The entries come from a sample that favours hits as a whole. Cut-off read from the data, not from the text of the source: active = inhibition above about 50%; inactive = the rest.

CC(C)(C)n1nc2c(c1NC(=O)C(=O)NCc1c(F)cccc1F)CSC2	mHTT-CaM PPI inh 60
Cc1ccc(S(=O)(=O)N=C2C=C(Nc3cccc(C(=O)O)c3)C(=O)c3ccccc32)c(C)c1	mHTT-CaM PPI inh 86
O=C(O)c1ccc2c(c1)C1C=CCC1C(c1ccc(Cl)cc1Cl)N2 (stereo unspecified)	mHTT-CaM PPI inh 67
COc1cc(OC)cc(C(=O)n2nnc3ccccc32)c1	none
CC(C)CCn1c(N2CCCC(C(=O)N3CCCC3)C2)nc2ccccc21 (stereo unspecified)	mHTT-CaM PPI inh 55
COc1ccccc1CC(=O)Nc1cc(C)ccn1	none
CCCc1nc2cccnc2n1C1CCN(S(=O)(=O)Cc2ccccc2)C1 (stereo unspecified)	none
CC(C)(C)C(=O)N1CCCn2nc(-c3ccncc3)cc2C1	none
O=C(NC1CCCC1)C1c2ccccc2C(=O)N1Cc1ccccc1Cl (stereo unspecified)	mHTT-CaM PPI inh 53
CCN(CCCNC(=O)c1ccc2c(c1)NC(=O)C1CCCN21)Cc1ccccc1 (stereo unspecified)	Pf apPOL inh 50
O=[N+]([O-])c1ccc(N2CCN(c3cccc(C(F)(F)F)c3)CC2)s1	none
CC1=C(C#N)C(=O)C(C#N)(C#N)C(C)(C)C1	none (no result: Pf apPOL inh)
CCc1nc(C)nc(N2CCN(C(C)=O)CC2)c1Cc1cccc(C)c1	none
Cn1c2c(c(=O)n(C)c1=O)C(c1ccc([N+](=O)[O-])cc1)C1=C(N2)c2ccccc2C1=O (stereo unspecified)	none
O=C(NCCc1c[nH]c2ccccc12)C1CCc2nc(N3CCCC3)ncc2C1 (stereo unspecified)	mHTT-CaM PPI inh 54
COc1ccc(CNC(=O)Cc2ccc(F)cc2)cc1	none
COc1cccc(NC(=O)CN(C)S(=O)(=O)c2ccc(Br)s2)c1	none
COc1ccc(C=CC(=O)c2cc(F)ccc2O)c(OC)c1	none
O=[N+]([O-])c1ccc(Nc2nc(-c3ccncc3)cs2)cc1	none
CCN1c2cc(Cl)ccc2C(=O)NC12CCN(C(=O)NCc1ccc(C)cc1)CC2	none
CC(=O)Nc1nc(-c2ccccc2)c(-c2ccccc2)o1	none
O=[N+]([O-])c1ccc2nc(SCc3c[nH]c4ccccc34)sc2c1	mHTT-CaM PPI inh 58
O=C(COc1ccccc1F)Nc1nnc(COc2cccc3ccccc23)o1	mHTT-CaM PPI inh 55.6
Cc1nc(-c2cccs2)sc1NC(=O)ON=C(N)c1ccc(Cl)cc1	none (no result: mHTT-CaM PPI inh)
COc1ncccc1CNC(=O)c1cccnc1	none
O=C1c2ccc3ccccc3c2-c2cccc3cccc1c23	none (no result: mHTT-CaM PPI inh)
CCOC(=O)N1CCC2(CC1)N=C(c1cc(Cl)ccc1O)CC(c1ccccc1O)N2 (stereo unspecified)	mHTT-CaM PPI inh 100
CC1(C)C2CCC1(C)C(OCC(O)CN1CCN(Cc3ccccc3)CC1)C2 (stereo unspecified)	none
CCOc1cc([N+](=O)[O-])cc(/C=C2\SC(=O)NC2=O)c1O	Pf apPOL inh 71
O=C(CSC1CCCC1)N1CCC(c2nnc(-c3ccco3)o2)CC1	mHTT-CaM PPI inh 100
COc1cc(C(=O)/C=C/Nc2ccc(C)cc2O)cc(OC)c1OC	none
COc1ccccc1NC(=O)C1=C(C)Nc2nc3ccccc3n2C1c1cccc([N+](=O)[O-])c1 (stereo unspecified)	none
Cc1ccc(C(=O)Nc2c3c(nn2C(C)(C)C)CSC3)cc1	none
Cc1cc(O)c2c(c1)OC(=Cc1cccs1)C2=O	mHTT-CaM PPI inh 59
Cc1ccc(NC(=O)Nc2ccc3nnc(C4CCC4)n3c2)cc1Cl	none
O=C(O)c1cc(NS(=O)(=O)c2ccc(Cl)cc2)cc(C(=O)O)c1	Pf apPOL inh 71.4
CC(C)N(Cc1ccccc1)c1ncnc(N)c1[N+](=O)[O-]	none
Cc1ccc2c(c1)C(=O)NC1(CCN(C(=O)NC3CCCCC3)CC1)N2C	none
CCC(=O)N1CCN(c2nc3c(s2)CC(C(=O)Nc2cccc(C(C)C)c2)CC3)CC1 (stereo unspecified)	none
CCN1CCN(Cc2ccc(N(CC)CC)cc2)CC1	mHTT-CaM PPI inh 69
COc1ccc(C)cc1NCc1ccc([N+](=O)[O-])cc1	mHTT-CaM PPI inh 85.5
COc1cccc(C(=O)Nc2ccc(-n3nncc3-c3ccccc3)cc2)c1OC	mHTT-CaM PPI inh 57.0
Cn1c(=O)c(-c2nc(-c3ccc(F)c(Cl)c3)no2)c(O)c2ccccc21	none
O=[N+]([O-])c1ccc(-c2noc(/C=C/c3ccccc3)n2)cc1	none
Cc1ccc(-c2csc(Nc3ccc(F)cc3)n2)cc1C	none
Cc1nc(Nc2ccc(F)cn2)sc1C(=O)N1CCN(c2ccc(F)cc2)CC1	mHTT-CaM PPI inh 84
COC(=O)c1c[nH]c2ccccc12	none (no result: mHTT-CaM PPI inh)
Cc1cccc(-n2nc3c(c2NC(=O)C2CCCC2)CSC3)c1C	none
CC(C)(C)n1nc2c(c1NC(=O)c1cccc(Br)c1)CSC2	mHTT-CaM PPI inh 53.0
CCc1ccc2oc(-c3cc(NC(=O)c4ccc(OC)cc4)ccc3O)nc2c1	none
Cc1cc(C)c(NC(=O)OCc2cccc3cccnc23)c(C)c1	mHTT-CaM PPI inh 100
Cc1ccc(NC(=O)Cn2[nH]c3c(cnc4ccc(Cl)cc43)c2=O)cc1	none
CC(=O)C1=C(C)NC(SCC(=O)c2ccccc2)=C(C#N)C1c1ccc(Cl)cc1 (stereo unspecified)	none
Cc1ccc(-c2cc(CN(C(=O)NC(C)C)C(C)C)no2)c(C)c1	none
C[C@@H]1CC=C[C@H]2[C@H]1C(=O)N(Cc1ccccc1)[C@H]2c1ccc(C(F)(F)F)cc1	mHTT-CaM PPI inh 91
CC(=O)N1CCc2cc(N=Cc3ccccc3Cl)ccc21	none
O=C1C(=Cc2ccc(Br)cc2)Oc2c1ccc1c2CN(Cc2cccnc2)CO1	mHTT-CaM PPI inh 83.2
Cc1cc(=O)n2[nH]c(C)c(-c3ccc(Cl)cc3)c2n1	none
Cc1cccc(NC(=O)Cn2nc(N3CCC(C)CC3)c3ccccc3c2=O)c1	none
COc1ccccc1NC(=O)CN1CCC2(CC1)N=C(c1cccc(Cl)c1)C(=O)N2	mHTT-CaM PPI inh 97
Cc1nc2ncnn2c(NCC2CC2)c1Cc1ccccc1	none
Cc1ccc2nc(-c3cccc([N+](=O)[O-])c3)[nH]c2c1	none
O=C(NCCO)/C(=C\c1ccc2c(c1)OCO2)NC(=O)c1ccc(Br)cc1	none
CCC(C)NC(=O)C1CCN(Cc2cn(C)c3ccc(Cl)cc23)CC1 (stereo unspecified)	none
Cc1cc2cc(CNC(=O)c3ccccc3[N+](=O)[O-])ccc2n1C	none
COc1cc(C=Nc2ccc(O)c(-c3nc4ccccc4s3)c2)ccc1O	mHTT-CaM PPI inh 79
Cc1cccc(NCC(O)Cn2c(C)c(C)c3ccccc32)c1C (stereo unspecified)	mHTT-CaM PPI inh 93.0
CCOc1ccc(-c2[nH]nc3c2C(c2ccc(F)cc2)C(C#N)=C(N)O3)c(OCC)c1 (stereo unspecified)	none
O=C(Nc1cc(C(F)(F)F)ccc1Cl)c1ccc([N+](=O)[O-])cc1Cl	none
COc1ccc(/C=C/C(=O)Nc2c3c(nn2-c2ccc([N+](=O)[O-])cc2)CSC3)cc1OC	none
Cc1cccc(C(=O)N2N=C(c3ccc(Br)cc3)CC2(O)C(F)(F)F)c1 (stereo unspecified)	mHTT-CaM PPI inh 97
CCOCCCNC(=O)CN1C(=O)/C(=C/c2ccccc2C)Sc2ccccc21	Pf apPOL inh 74

Assay outcomes as filed in PubChem.
